Assay results as given in the supplement of paper PMC12340641.

Columns and labels:
[1] = molecular target: IKZF1 (dCK*-IKZF1 fusion in HEK293FT) (UniProt Q13422); assay: inhibition of IKZF1 HTRF signal (DMSO = 0%, pomalidomide 10 uM = 100%); higher = lower IKZF1 protein level; conditions: compound concentration: 5 uM, overnight (~20 h)
How it was run: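 Compound was tested at 5 μM in single wells on HEK293FT cells (2000/well, 384-well) stably carrying an IKZF1 fusion, overnight at 37 °C. Total IKZF1 was measured in lysates with a commercial HTRF antibody kit as the background-subtracted 665/620 nm time-resolved FRET ratio. The reported figure is percent inhibition of IKZF1 signal, scaled per plate between vehicle and a reference degrader. The vehicle anchor was 0% and the degrader anchor 100%.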

HEK293FT dCK*-only = assay: relative growth in counter assay (no AraC = 100%, AraC + DMSO = 0%); higher = more growth rescue independent of IKZF1; conditions: compound concentration: 5 uM; AraC concentration: 0.3 uM; overnight pretreatment + 4 days AraC
How it was run: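 For this counter assay, relative growth was normalised on each plate to two kinds of reference wells. HEK293FT cells expressing only an engineered kinase construct (300/well, 384-well) were treated with 5 μM compound 2 h after seeding, then after overnight at 37 °C with a nucleoside suicide substrate at 0.3 μM plus medium for 4 days. On day 5, Hoechst 33342-stained nuclei were counted by imaging, taking wells without suicide substrate as 100% and substrate plus vehicle as 0%.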

HEK293FT dCK*-IKZF1 = assay: relative growth recovery (pomalidomide 10 uM = 100%, DMSO = 0%); higher = more growth rescue (IKZF1 fusion degradation); conditions: compound concentration: 5 uM; AraC concentration: 0.3 uM; overnight pretreatment + 4 days AraC
How it was run: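 HEK293FT cells stably expressing an engineered deoxycytidine kinase–IKZF1 fusion were seeded at 300 per well in 384-well plates and given 5 μM compound 2 h later. After overnight incubation at 37 °C, a nucleoside suicide substrate at 0.3 μM was added with medium for 4 days, and on day 5 Hoechst 33342-stained nuclei were counted by whole-well imaging. Growth recovery was normalised per plate between a reference degrader and vehicle, set to 100% and 0% respectively, and the values are means of duplicates run on different days.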

IKZF1 (dCK*-IKZF1 fusion in HEK293FT), sequence (Q13422 whole entry, looked up, the tested form may be a part): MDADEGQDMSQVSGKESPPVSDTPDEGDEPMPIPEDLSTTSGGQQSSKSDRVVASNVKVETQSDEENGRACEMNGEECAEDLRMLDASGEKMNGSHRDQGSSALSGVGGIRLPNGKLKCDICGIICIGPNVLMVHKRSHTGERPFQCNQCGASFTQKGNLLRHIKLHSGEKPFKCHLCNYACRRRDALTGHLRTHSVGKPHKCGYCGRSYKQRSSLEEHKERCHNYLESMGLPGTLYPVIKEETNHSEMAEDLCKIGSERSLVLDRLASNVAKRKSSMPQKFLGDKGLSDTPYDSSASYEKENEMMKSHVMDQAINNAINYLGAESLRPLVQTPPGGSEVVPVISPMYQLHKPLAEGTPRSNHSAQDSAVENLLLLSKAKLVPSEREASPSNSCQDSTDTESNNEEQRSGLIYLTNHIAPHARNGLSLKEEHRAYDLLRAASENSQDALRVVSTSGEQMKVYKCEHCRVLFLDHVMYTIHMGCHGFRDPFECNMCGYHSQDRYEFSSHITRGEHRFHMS

SMILES	inhibition of IKZF1 HTRF signal [1] [%]	relative growth in counter assay (HEK293FT dCK*-only) [%]	relative growth recovery (HEK293FT dCK*-IKZF1) [%]
CC1=C(C(=O)OC(C)C)C(c2cccc([N+](=O)[O-])c2)C(C(=O)OC2CN(C(c3ccccc3)c3ccccc3)C2)=C(N)N1 (configuration not stated) [Azelnidipine]	10.4	12.8	0.07
CCCCC(=O)OCC(=O)[C@]1(O)Cc2c(O)c3c(c(O)c2[C@@H](O[C@H]2C[C@H](NC(=O)C(F)(F)F)[C@H](O)[C@H](C)O2)C1)C(=O)c1c(OC)cccc1C3=O [Valrubicin]	-26.2	-34.4	-11.8
Cc1nc(-c2cccnc2)sc1C(=O)Nc1ccccc1-c1cn2c(CN3CCOCC3)csc2n1	6.43	-2.87	-0.27
CC1(C)C(=O)N=C2C1=C(O)C(=O)c1ccccc12	80	-34.8	-12.4
C1CCC(N/C(=N/C23CC4CC(CC(C4)C2)C3)N2CCOCC2)CC1	-35.4	13	1.62
CO[C@@H]1[C@@H](OC2O[C@H](C)[C@@H](O[C@H]3C[C@@](C)(O)[C@@H](O)[C@H](C)O3)[C@H](N(C)C)[C@H]2O)[C@@H](CC=O)C[C@@H](C)[C@@H](O[C@H]2CC[C@H](N(C)C)[C@@H](C)O2)/C=C/C=C/C[C@@H](C)OC(=O)C[C@H]1O (some centres not stated)	-29.9	-5.7	2.43
COc1cc(N2CCN(C)CC2)ccc1Nc1nccc(-c2cn(C)c3cnccc23)n1	-30.7	-9.1	-0.12
CCC1/C=C(\C)CC(C)CC(OC)C2OC(O)(C(=O)C(=O)N3CCCCC3C(=O)OC(/C(C)=C/C3CCC(O)C(OC)C3)C(C)C(O)CC1=O)C(C)CC2OC (configuration not stated) [Ascomycin (FK520)]	4.12	22.2	13.5
O=C(O)c1ccccc1-c1c2cc(I)c(=O)c(I)c-2oc2c(I)c(O)c(I)cc12	23.2	-0.87	-1.36
CCc1c2c(nc3ccc(O)cc13)-c1cc3c(c(=O)n1C2)COC(=O)[C@]3(O)CC	36.8	-33.9	-13
COc1cnc(NS(=O)(=O)c2ccc(N)cc2)nc1	-36.1	-10.1	-3.84
Oc1c(I)cc(I)c2cccnc12	-30.6	-11.2	-3.46
Clc1ccc(CSC(Cn2ccnc2)c2ccc(Cl)cc2Cl)cc1 (configuration not stated)	-35.5	-4.03	-1.39
CN(C)C(=O)C(CCN1CCC(O)(c2ccc(Cl)cc2)CC1)(c1ccccc1)c1ccccc1	-14.4	0.63	-0.755
Oc1cccc2cc3cccc(O)c3c(O)c12 [dithranol]	-46.9	3.52	-0.86
c1ccc(C(NCc2cccnc2)(c2ccccc2)c2ccccc2)cc1	-26.2	3.05	-0.7
CCCCc1ccc2[nH]c(NC(=O)OC)nc2c1 [parbendazole]	-10.3	-34.4	-11.7
Cc1cc(C)c(C2=NOC3C4CCC(C4)C23)c(C)c1 (configuration not stated)	-34	1.92	-0.34
C=C1/C(=C/C=C2\CCC[C@]3(C)[C@@H]([C@H](C)/C=C/[C@@H](C)C(C)C)CC[C@@H]23)C[C@@H](O)C[C@@H]1O [Doxercalciferol (Hectorol)]	-23	1.09	2.85
NS(=O)(=O)c1cc2c(cc1Cl)NC(C(Cl)Cl)NS2(=O)=O (configuration not stated)	19.3	-3.14	-3.58
CN(C)c1ccc(C(=C2C=CC(=[N+](C)C)C=C2)c2ccc(N(C)C)cc2)cc1	-12.9	-35.1	-13.1
COc1cc(NS(=O)(=O)c2ccc(N)cc2)ncn1	-31.4	-5.7	-0.825
Cc1ccc(S(=O)(=O)c2ccc([N+](=O)[O-])o2)cc1	-48.9	-34	-12.9
O=[N+]([O-])c1ccc2nc(COCc3nc4ccc([N+](=O)[O-])cc4[nH]3)[nH]c2c1	-34.1	-3.14	4.2
O=C1Nc2ccc(Cl)cc2[C@@](C#CC2CC2)(C(F)(F)F)O1 [Efavirenz]	0.88	-1.3	0.45
CN(Cc1cnc2nc(N)nc(N)c2n1)c1ccc(C(=O)N[C@@H](CCC(=O)O)C(=O)O)cc1	-18.9	-31.2	-10.1
CC1(C)C(/C=C/C=C/C=C/C=C2/N(CCCCS(=O)(=O)[O-])c3ccc4ccccc4c3C2(C)C)=[N+](CCCCS(=O)(=O)[O-])c2ccc3ccccc3c21 [Cardiogreen]	-28.9	-5.7	0.4
Cc1cc(C2CCCCC2)n(O)c(=O)c1	-23.8	-24.9	-10.6
Cc1cccc(C)c1NC(=O)CN1CCN(CCCC(c2ccc(F)cc2)c2ccc(F)cc2)CC1 [lidoflazine]	-30.1	35.6	36.1
